These results are taken from PubChem BioAssay AID2530 (National Center for Advancing Translational Sciences (NCATS), 2010).

Records with an inconclusive call do not appear. Activity calls are given as the source filed them. The call rests on the fitted dose curve; in most records, active means well fitted inhibition curve with a large enough effect; inconclusive means small, poorly fitted or top-dose-only effect; inactive means flat fitted curve, though single readings scatter.
Potency means the concentration at half of the fitted maximal effect.

This assay deals with Luciferin 4-monooxygenase (Photuris pensylvanica) (UniProt Q27757). Put plainly: Secondary Assay for Luciferase (Kinase-Glo TM) Inhibition Counterscreen.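 On activity, negative = inhibition: 0% = DMSO only and -100% = 40 µM SIB 1757 full inhibition.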 To be noted: Kinase-Glo luciferase enzyme, luminescence; series mostly up to 58.1 µM; activity, negative = inhibition: at the top concentration. The method in brief:
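Inhibition was fitted with the Hill equation after normalizing luminescence to DMSO (basal) and 40 uM SIB 1757 (full inhibition). Kinase-Glo luciferase ran for 8 min at room temperature in imidazole buffer pH 7.2 with KCl, MgCl2 and 10 uM ATP.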
`Cc1ccc(OC2=NS(=O)(=O)c3ccccc32)cc1`: the “activity, negative = inhibition” value was -1.98% (inactive).
On the same count and under the same terms, in the case of `O=C1CCc2cc(S(=O)(=O)Nc3cccc(Cl)c3)ccc2N1` it was -0.248% (inactive).
On to `Cc1ccc(NS(=O)(=O)c2cc3c(cc2N(C)C)NC(=O)CC3)cc1C`, for which the “activity, negative = inhibition” value is 0.348% (inactive).
Same read-out and setting: in the case of `Cc1ccc(NS(=O)(=O)c2ccc3c(c2)n(C)c(=O)n3C)cc1C` it was -0.468% (inactive); in that of `COc1cc(N2C(=O)C=CC2=O)c(OC)cc1Cl`, -4.86% (inactive); in that of `O=C1CCc2cc(S(=O)(=O)Nc3cccc(C(F)(F)F)c3)ccc2N1`, -1.7% (inactive).
On the same count and under the same terms, in the case of `Cc1ccc(NS(=O)(=O)c2ccc(N3CCCC3=O)cc2)cc1C` it was -2.22% (inactive); in that of `CSc1cc2c(s1)c1cnn(Cc3cccc(O)c3)c(=O)c1n2C`, -1.24% (inactive).
Same read-out and setting: the value for `CCCCN1C(=O)c2ccccc2C1=O` was 0.2% (inactive); that for `CC(C)(C)NC(=O)C(c1ccncc1)N(C(=O)Cn1nnc(-c2ccc(F)cc2)n1)c1ccccc1` (centres undefined) was -1.65% (inactive).
As to `CC[n+]1c(C)sc2sc3ccccc3c21`, the “activity, negative = inhibition” value was 0.171% (inactive).
On the same count and under the same terms, in the case of `O=C1c2ccccc2C(=O)N1c1cncc2ccccc12` it was 0.68% (inactive).
Still for that read-out and setting: the value for `O=C1c2ccccc2C(=O)N1c1ccc2ncccc2c1` was 1.15% (inactive).
Same read-out and setting: in the case of `CC(C)CN=Cc1c(O)c([N+](=O)[O-])cc2oc3c(c12)CCCC3` it was -0.0817% (inactive); in that of `Cc1cc(N2C(=O)c3ccccc3C2=O)n[nH]1`, 1.57% (inactive); in that of `O=C1c2ccccc2C(=O)N1c1cccc2ncccc12`, -0.367% (inactive).
For `Cc1ccc(NS(=O)(=O)c2ccc3c(c2)CCN(C(=O)C(F)(F)F)C3)cc1C`, the “activity, negative = inhibition” value was -1.2% (inactive).
Regarding `Cc1ccc(NS(=O)(=O)c2ccc3c(c2)CCC(C)(C)O3)cc1C`, the “activity, negative = inhibition” value is -2.01% (inactive).
For the molecule `O=C1c2ccccc2C(=O)N1Cc1ccccc1`, the “activity, negative = inhibition” value was -0.279% (inactive).
Consider `Cc1ccc(-c2cc3c(nn2)-c2ccccc2C3=O)cc1`, for which the Potency is 5.8 µM (active).
In the case of `COc1cc(F)c(S(=O)(=O)N2CCCN(S(=O)(=O)c3cccc(N)c3)CC2)c(F)c1`, the “activity, negative = inhibition” value is -0.216% (inactive).
For `CN=c1scc(-c2ccco2)n1/N=C/c1ccc(O)c(O)c1`, the “activity, negative = inhibition” value was -14.5% (inactive).
For `Cc1ccc(NS(=O)(=O)c2cc3c(cc2Br)NC(=O)CO3)cc1C`, the “activity, negative = inhibition” value is -0.929% (inactive).
On to `CN=c1nc(-c2ccccc2)n(-c2ccccc2)s1`, for which the “activity, negative = inhibition” value was -0.55% (inactive).
`O=C1c2ccccc2C(=O)N1Cc1ccccn1`: the “activity, negative = inhibition” value is -3.08% (inactive).
Still for that read-out and setting: the value for `O=C1c2ccccc2C(=O)N1c1ccc2ccccc2n1` was -1.93% (inactive).
As to `Brc1ccc(N=Nc2ccc3ccccc3n2)cc1`, the Potency is 7.3 µM (active).
For the molecule `Cc1ccc(NS(=O)(=O)c2cc3c(cc2Cl)CCC(=O)N3)cc1C`, the “activity, negative = inhibition” value was -0.531% (inactive).
In the case of `Cc1ccc(NS(=O)(=O)c2cc3c(cc2-c2cn[nH]c2)NC(=O)CO3)cc1C`, the “activity, negative = inhibition” value was 2.46% (inactive).
For the molecule `Cc1ccc(NS(=O)(=O)c2cccc(Cl)c2)cc1C`, the “activity, negative = inhibition” value was 2.39% (inactive).
Regarding `O=C1CCc2cc(S(=O)(=O)Nc3ccc(-c4ccccc4)cc3)ccc2N1`, the “activity, negative = inhibition” value was 0.842% (inactive).
For `O=C(NC(=O)c1ccccc1)Nc1ccccn1`, the Potency was 5.8 µM (active).
As to `COc1ccccc1OC1=NS(=O)(=O)c2ccccc21`, the “activity, negative = inhibition” value was -0.0267% (inactive).
Take `COc1ccc(-c2cc3nc(C)n(N)c(=O)c3s2)cc1`: the Potency is 2.31 µM (active).
Still for that read-out and setting: the value for `O=C(Nc1ccc2c(c1)OCCO2)c1ccccn1` was 18.3 µM (active).
Consider `C[C@]12CC[C@@H]3c4cc(O)c(O)cc4CC[C@H]3[C@@H]1CC[C@@H]2O`, for which the “activity, negative = inhibition” value is -6.33% (inactive).
On the same count and under the same terms, the value for `Cc1ccc(NS(=O)(=O)c2cc3c(cc2Cl)NC(=O)CO3)cc1C` was -2.48% (inactive).
Consider `COc1ccc(C(=O)N=c2nc3ccccn3s2)cc1`, for which the Potency was 5.8 µM (active).
Turning to `O=C1CCc2cc(S(=O)(=O)NCc3ccccc3)ccc2N1`, the “activity, negative = inhibition” value is -4.55% (inactive).
